Laboratory results as given in PubChem BioAssay (EPA / NIEHS).
Activity calls are given as the source filed them. Rule for the calls: active = hit-call score of the fitted dose curve at least 0.9, where 1 is the maximum; inactive = score below 0.9.

Tests used:
[1] = read-out: Urokinase-type plasminogen activator receptor (uPAR), PLAUR (gene 5329); assay: BSK_4H_uPAR: BioMAP Diversity Plus: 4H Assay for Urokinase-type plasminogen activator receptor (uPAR) Biomarker Activity (AID 2283030); conditions: primary human endothelial cells (HUVEC); actives raise or lower the signal
Outline: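 uPAR level read by ELISA on HUVEC cultures (BioMAP 4H) 24 h post-dosing, analyzed for gain or loss relative to DMSO. Parallel SRB staining assessed overt cytotoxicity.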

[2] = read-out: Vascular endothelial growth factor receptor 2 (Homo sapiens) (UniProt P35968); assay: BSK_4H_VEGFRII: BioMAP Diversity Plus: 4H Assay for Vascular endothelial growth factor receptor 2 (VEGFR2) Biomarker Activity (AID 2283031); conditions: primary human endothelial cells (HUVEC); actives raise or lower the signal;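 for AC50: cell-surface VEGFR2 protein level quantified by ELISA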
Outline: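 Measured by ELISA after 24 h of compound treatment: VEGFR2 on primary human umbilical vein endothelial cells, fitted in both directions relative to DMSO. Parallel cultures received SRB staining (560 nm) for overt cytotoxicity.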

[3] = read-out: Human Leukocyte Antigen - DR isotype (HLADR), HLA-DRA (gene 3122); assay: BSK_BE3C_HLADR: BioMAP Diversity Plus: BE3C Assay for Human Leukocyte Antigen - DR isotype (HLADR) Biomarker Activity (AID 2283032); conditions: primary human bronchial epithelial cells; actives raise or lower the signal
Outline: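 Signal came from an ELISA for HLA-DR in human bronchial epithelial primary cells harvested 24 h after treatment; gain- and loss-of-signal fitting used DMSO controls as reference.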

[4] = read-out: Vascular cell adhesion molecule 1 (VCAM1), VCAM1 (gene 7412); assay: BSK_4H_VCAM1: BioMAP Diversity Plus: 4H Assay for Vascular cell adhesion molecule 1 (VCAM1) Biomarker Activity (AID 2283033); conditions: primary human endothelial cells (HUVEC); actives raise or lower the signal
Outline: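 Endpoint derived from bidirectional fitting against DMSO controls of VCAM-1 ELISA signal in umbilical vein endothelial cells sampled at 24 h following treatment.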

[5] = read-out: Interferon-gamma inducible Protein 10 (IP10), CXCL10 (gene 3627); assay: BSK_BE3C_IP10: BioMAP Diversity Plus: BE3C Assay for Interferon-gamma inducible Protein 10 (IP10) Biomarker Activity (AID 2283034); conditions: primary human bronchial epithelial cells; actives raise or lower the signal
Outline: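 Using primary human bronchial epithelial cultures, the assay captures IP-10 by ELISA one day (24 h) after exposure. Parallel SRB staining of total protein flags overt cytotoxicity. Fits run bidirectionally relative to DMSO.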

[6] = read-out: Monokine induced gamma interferon (MIG), CXCL9 (gene 4283); assay: BSK_BE3C_MIG: BioMAP Diversity Plus: BE3C Assay for Monokine induced gamma interferon (MIG) Biomarker Activity (AID 2283035); conditions: primary human bronchial epithelial cells; actives raise or lower the signal;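 note: MIG protein measured by ELISA in BE3C cultures after 24 h of dosing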
Outline: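 MIG level was determined by ELISA after 24 h chemical treatment of primary human bronchial epithelial cells. Values were fitted bidirectionally with DMSO as the negative control and activity baseline.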

[7] = read-out: Transforming growth factor beta 1 (TGFb1), TGFB1 (gene 7040); assay: BSK_BE3C_TGFb1: BioMAP Diversity Plus: BE3C Assay for Transforming growth factor beta 1 (TGFb1) Biomarker Activity (AID 2283036;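 note: TGF-b1 protein level measured by ELISA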); conditions: primary human bronchial epithelial cells; actives raise or lower the signal
Outline: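 In this human primary bronchial epithelial system, an ELISA quantified TGF-b1 one day after dosing. Endpoint changes in either direction were fitted relative to DMSO.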

[8] = read-out: Plasminogen activator inhibitor-1 (PAI1), SERPINE1 (gene 5054); assay: BSK_BE3C_PAI1: BioMAP Diversity Plus: BE3C Assay for Plasminogen activator inhibitor-1 (PAI1) Biomarker Activity (AID 2283037); conditions: primary human bronchial epithelial cells; actives raise or lower the signal
Outline: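 PAI-1 biomarker levels in treated human bronchial epithelial cells are determined by ELISA at 24 h. Both increases and decreases relative to DMSO are fitted.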

[9] = read-out: urokinase plasminogen activator (uPA), PLAU (gene 5328); assay: BSK_BE3C_uPA: BioMAP Diversity Plus: BE3C Assay for urokinase plasminogen activator (uPA) Biomarker Activity (AID 2283038); conditions: primary human bronchial epithelial cells; actives raise or lower the signal;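 note: uPA protein level quantified by ELISA in cell cultures; uPA read one day after compound addition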
Outline: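 ELISA for uPA on human primary bronchial epithelial cultures 24 h post-treatment, gain or loss against DMSO. Parallel SRB staining (0.1% after 10% TCA fixation, 560 nm) assessed overt cytotoxicity.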

[10] = read-out: Urokinase-type plasminogen activator receptor (uPAR), PLAUR (gene 5329); assay: BSK_BE3C_uPAR: BioMAP Diversity Plus: BE3C Assay for Urokinase-type plasminogen activator receptor (uPAR) Biomarker Activity (AID 2283039); conditions: primary human bronchial epithelial cells; actives raise or lower the signal
Outline: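 A uPAR ELISA serves as the readout, taken 24 h after treating primary human bronchial epithelial cells. Responses in either direction are fitted against DMSO, which defines baseline activity.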

[11] = read-out: Interleukin-6 (IL6), IL6 (gene 3569); assay: BSK_CASM3C_IL6: BioMAP Diversity Plus: CASM3C Assay for Interleukin-6 (IL6) Biomarker Activity for (AID 2283040); conditions: primary human coronary artery smooth muscle cells; actives raise or lower the signal
[12] = read-out: Tissue plasminogen activator (tPA), PLAT (gene 5327); assay: BSK_BE3C_tPA: BioMAP Diversity Plus: BE3C Assay for Tissue plasminogen activator (tPA) Biomarker Activity (AID 2283041); conditions: primary human bronchial epithelial cells; actives raise or lower the signal;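 note: tPA level quantified by ELISA one day after compound addition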
Outline: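 Bidirectional curve fitting relative to DMSO defined activity, with tPA detected by ELISA in chemically treated human bronchial epithelial primary cells at 24 hours.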

[13] = read-out: Interleukin-8 (IL8), CXCL8 (gene 3576); assay: BSK_CASM3C_IL8: BioMAP Diversity Plus: CASM3C Assay for Interleukin-8 (IL8) Biomarker Activity (AID 2283042); conditions: primary human coronary artery smooth muscle cells; actives raise or lower the signal;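 note: IL-8 protein level quantified by ELISA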
[14] = read-out: Human Leukocyte Antigen - DR isotype (HLADR), HLA-DRA (gene 3122); assay: BSK_CASM3C_HLADR: BioMAP Diversity Plus: CASM3C Assay for Human Leukocyte Antigen - DR isotype (HLADR) Biomarker Activity (AID 2283043); conditions: primary human coronary artery smooth muscle cells; actives raise or lower the signal;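 note: cell-surface HLA-DR protein level quantified by ELISA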
[15] = read-out: Macrophage colony-stimulating factor (MCSF), CSF1 (gene 1435); assay: BSK_CASM3C_MCSF: BioMAP Diversity Plus: CASM3C Assay for Macrophage colony-stimulating factor (MCSF) Biomarker Activity (AID 2283044); conditions: primary human coronary artery smooth muscle cells; actives raise or lower the signal;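 note: M-CSF protein amount quantified by ELISA after 24 h exposure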
[16] = read-out: Low-density lipoprotein receptor (LDLR), LDLR (gene 3949); assay: BSK_CASM3C_LDLR: BioMAP Diversity Plus: CASM3C Assay for Low-density lipoprotein receptor (LDLR) Biomarker Activity (AID 2283045); conditions: primary human coronary artery smooth muscle cells; actives raise or lower the signal;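 note: LDLR protein level on the cell surface quantified by ELISA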
[17] = read-out: Monocyte Chemoattractant Protein-1 (MCP1), CCL2 (gene 6347); assay: BSK_CASM3C_MCP1: BioMAP Diversity Plus: CASM3C Assay for Monocyte Chemoattractant Protein-1 (MCP1) Biomarker Activity (AID 2283046); conditions: primary human coronary artery smooth muscle cells; actives raise or lower the signal;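 note: MCP-1 level quantified by ELISA 24 h after dosing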
[18] = BSK_CASM3C_Proliferation: Cell Proliferation Assessment in the BioMAP Diversity Plus: CASM3C Assay (AID 2283047); conditions: primary human coronary artery smooth muscle cells;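 note: sulforhodamine B total protein stain as relative cell number at 560 nm; sub-confluent cells exposed 48 h before staining; fitted both ways against DMSO so gain or loss of cell number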
[19] = read-out: Monokine induced gamma interferon (MIG), CXCL9 (gene 4283); assay: BSK_CASM3C_MIG: BioMAP Diversity Plus: CASM3C Assay for Monokine induced gamma interferon (MIG) Biomarker Activity (AID 2283048); conditions: primary human coronary artery smooth muscle cells; actives raise or lower the signal;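 note: MIG protein level measured by ELISA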
[20] = read-out: serum amyloid A (SAA), SAA1 (gene 6288); assay: BSK_CASM3C_SAA: BioMAP Diversity Plus: CASM3C Assay for serum amyloid A (SAA) Biomarker Activity (AID 2283049); conditions: primary human coronary artery smooth muscle cells; actives raise or lower the signal;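 note: SAA protein level quantified by ELISA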

Measured: AC50

CCOC(=O)CC(SP(=O)(OC)OC)C(=O)OCC (centres undefined)
inactive: all assays above

CN(C)NC(=O)CCC(=O)O
inactive: all assays above

CNC(=O)ON=C(SC)C(=O)N(C)C
inactive: all assays above

S=C1NCCN1
active: [10] 397 nM
inactive: all other assays above

CNC(=O)Oc1cccc2c1OC(C)(C)O2
active: [4] 20 µM
inactive: all other assays above

CC(C)[C@H](C(=O)O[C@H](C#N)c1cccc(Oc2ccccc2)c1)c1ccc(Cl)cc1
active: [4] 2.95 µM | [10] 5230 nM | [18] 9.47 µM
inactive: all other assays above

CC1(C(=O)Nc2ccc(O)c(Cl)c2Cl)CCCCC1
inactive: all assays above

Nc1c(Cl)cc([N+](=O)[O-])cc1Cl
active: [3] 12.6 µM
inactive: all other assays above

CCOP(=S)(OCC)OC(Cl)C(Cl)(Cl)Cl (centres undefined)
active: [11] 20 µM | [18] 37 µM
inactive: all other assays above

O=C(O)c1cc(Oc2ccc(C(F)(F)F)cc2Cl)ccc1[N+](=O)[O-]
inactive: all assays above

C#CC(C)(C)NC(=O)c1cc(Cl)cc(Cl)c1
active: [3] 4.39 µM | [5] 14.9 µM
inactive: all other assays above

CCOP(=S)(Oc1cnc(C(C)(C)C)nc1)OC(C)C (centres undefined)
active: [2] 31.9 µM | [4] 36.8 µM | [18] 32.2 µM
not listed: [10]
inactive: all other assays above
